From PubChem BioAssay
Rows were chosen to be rich in hits. Some 12% of all compounds tested hit in one or more screens of this group.
NS1 function inh = inhibitors of influenza NS1 protein function; AID 2326; 270,000 tested, 0.4% active; Potency, µM (highest dose often 46.1 µM); calls by dose curve; further: actives are rising curves; nearly all actives have a fitted effect of over 50% in size
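Compounds were scored for reversing the slow growth caused by influenza A NS1 in S. cerevisiae, measured by optical density at 600 nm. Assay medium contained 2% galactose at pH 6.0; NS1-free yeast of the same strain were the positive control.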
Pf growth 96h = P. falciparum growth inhibition at 96 hour, primary screen for plastid delayed-death inhibitors. Potency, µM (highest dose often 28.7 µM), usual class: inhibitors. AID 504834. P. falciparum luciferase reporter growth, 96 h. 320,000 tested, 6.9% active
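Erythrocytes infected with luciferase-expressing P. falciparum were dispensed at 2% hematocrit and 0.05% parasitemia (final), then incubated with compounds 96 hours at 37 C in 5% CO2. Luminescence after detection reagent addition reported growth.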
HCV inh = inhibitors of hepatitis C virus infection | 340,000 tested, 3.4% active | Potency, µM (highest dose often 41.8 µM), usual class: inhibitors | Huh7.5.1 HCVcc-Cre infection, luciferase reporter, 44 h | AID 651820
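Whole-lifecycle infectious HCVcc-Cre system; cells 1,000/well, compound then virus (~0.5 moi) added 4 h after plating, 44 h culture. Luciferase read 15 sec following 15 min substrate incubation, room temp.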
Pf growth 48h = P. falciparum growth inhibition at 48 hours (one generation); 310,000 tested, 5.9% active; Potency, µM (titrated, usually from 28.7 µM), actives largely listed as inhibitors; P. falciparum luciferase growth in erythrocytes, 48 h
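Parasite viability was followed by luminescence of a genomically integrated firefly luciferase. Cultures held 0.1% parasitemia at 2% hematocrit (final), incubated under 5% CO2 at 37 C.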
SARS PLpro yeast = inhibitors of SARS-CoV papain-like protease in yeast; S. cerevisiae expressing SARS-CoV PLpro, growth rescue; Potency, µM (series often up to 32.9 µM), actives largely listed as activators; 330,000 tested, 0.19% active; calls by dose curve; further: nearly all actives have a fitted effect of over 55% in size
AMA1 RON2 block = inhibitors of Plasmodium falciparum AMA1-RON2 interaction | AlphaScreen AMA1-biotinylated RON2 peptide binding | Potency, µM (titrated, usually from 58.2 µM), actives largely listed as inhibitors | 360,000 tested, 0.2% active | AID 720542; further: nearly all actives have a fitted effect of over 45% in size
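AMA1 (3D7) with his tag at 25 nM final met compounds first, then biotinylated RON2 peptide at 25 nM; detection used donor plus acceptor beads, 10 µg/mL apiece, read by AlphaScreen after 30 min at room temperature.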
Hits are given with their value; i = inactive; ? = inconclusive; nt = not tested or not shown; [ ] = remark or other dose. Unless noted, the call rests on the fitted dose curve; in most records, active means well fitted curve in the direction sought with a large enough effect; inconclusive means small, poorly fitted or top-dose-only effect, or another doubt; inactive means no such curve, though single readings can be large; an effect the other way counts as inactive or inconclusive.

SMILES	NS1 function inh	Pf growth 96h	HCV inh	Pf growth 48h	SARS PLpro yeast	AMA1 RON2 block
CCSC1=N/C(=C\c2ccc(C(=O)O)cc2)C(=O)S1	i	13µM	i	nt	i	i
Cc1c(O)nc(SCC(=O)Nc2cccc(C(F)(F)F)c2)n(-c2ccccc2)c1=O	?	?	i	i	i	i
COc1ccc(N(CC(=O)N2CCN(C)CC2)S(=O)(=O)c2ccccc2)cc1	i	i	i	i	i	i
N[C@@H](CSC1c2ccccc2-c2ccccc21)C(=O)O	i	nt	nt	nt	nt	nt
CCOc1ccccc1N(CC)C(=O)c1ccc2c(=O)n3c(nc2c1)CCCCC3	i	12µM	i	?	i	i
COc1ccc(OC)c(C2=NOC(C(=O)Nc3cccc(C(C)=O)c3)C2)c1 (configuration not stated)	i	9.3µM	i	i	i	i
CCN(CC)C(=O)c1c2c(nc3ccccc13)-c1ccccc1CC2	i	?	?	7.4µM	i	i
COc1cccc(C(NC(C)=O)c2nc(-c3ccncc3)cs2)c1 (configuration not stated)	nt	nt	nt	nt	nt	i
Cc1cccc(N(C(=O)c2snc(C(N)=O)c2N)C(C(=O)NCC2CCCO2)c2ccc3ncccc3c2)c1 (configuration not stated)	i	i	i	?	i	i
CCOC(=O)c1c(C)[nH]c(C)c1C(=O)COC(=O)/C=C/c1ccco1	nt	i	i	?	i	i[11.6 µM]
CCN1CCCC1CNc1ncnc2c1[nH]c1ccc(Cl)cc12 (configuration not stated)	i	1.5µM	?	0.66µM	i	i
O=C(NCCCN1CCCC1=O)C1CCC(CNS(=O)(=O)c2ccc(Cl)cc2)CC1 (configuration not stated)	i	12µM	i	i	i	i
CC(C(=O)NC(=O)NC1CCCCC1)N(C)CC(=O)Nc1ccc(F)c(F)c1F (configuration not stated)	nt	?	?	?	i	i
CCCCN(CC)CCNC(=O)c1cc2c(=O)n(C)c3ccccc3c2s1	i	?	?	?	i	i
CC1(C)Cc2c(C#N)c(N3CCN(C(=O)c4ccco4)CC3)nc(Cc3ccccc3)c2CO1	i	i[5.75 µM]	i	1.7µM	i	i
COc1ccc(COC(=O)C2=C(C)NC(=O)NC2c2ccc(O)c(OC)c2)cc1 (configuration not stated)	i	10µM	i	nt	i	i
C=C1[C@@H](C)[C@H]2[C@H](Cc3ccccc3)NC(=O)[C@]23OC(=O)/C=C/[C@H](O)CCC[C@@H](C)C/C=C/[C@H]3[C@@H]1O	i	nt	i	nt	i	i
Cc1[nH]c2ccccc2c1C(=O)NS(=O)(=O)Nc1ccc(F)cc1	nt	i	i	?	i	i
CC1Cc2ccccc2N1C(=O)Cn1cnc2ccccc21 (configuration not stated)	i	i[5.75 µM]	?	i[5.75 µM]	i	i
Cc1ccc[n+](CC(=O)Nc2cc(C(F)(F)F)ccc2N2CCOCC2)c1	nt	?	i	2.1µM	i	i
Cc1c(C(=O)O)c(C(=O)O)nc2ccc(N3CCOCC3)cc12	nt	i	nt	i	i	nt
CCOc1ccc(NS(=O)(=O)c2ccc(C(=O)NCC3(N4CCCCC4)CCCCC3)cc2)cc1	i	?	?	?	i	i
Cc1ccc(S(=O)(=O)N2CCN(CC(=O)N(CC(C)C)c3c(N)n(CC(C)C)c(=O)[nH]c3=O)CC2)c(C)c1	i	4.1µM	i	?	i	i
CC(C(=O)c1ccc(-c2ccccc2)cc1)[n+]1cccc(C(N)=O)c1 (configuration not stated)	i	9.28µM	i	i	i	i
COc1ccc(C(=O)N(c2ccccc2)c2nccc3ccccc23)cc1OC	nt	nt	1.8µM	nt	nt	i
SMILES	NS1 function inh	Pf growth 96h	HCV inh	Pf growth 48h	SARS PLpro yeast	AMA1 RON2 block
CCC(=NCc1ccccc1)C1=C(O)C(C(=O)OC)C(C)(C)CC1=O (configuration not stated)	i	12µM	i	i	i	i
COc1cccc(CN2CCC2(C)C(=O)Nc2ccc3c(c2)OCO3)c1F (configuration not stated)	nt	nt	nt	nt	nt	i
O=C(COC(=O)c1ccc(Cl)c([N+](=O)[O-])c1)NC1CCCC1	i	i	i	i	i	i
O=C1Nc2cc(C(=O)NCCCN3CCCC3)ccc2S/C1=C/c1ccccc1F	i	13.1µM	?	?	i	i
CCc1nc(NCCCn2ccnc2)c2oc3ccccc3c2n1	i	13µM	i	?	i	i
Cn1c(=O)c2c(nc(CN3CCC(C(N)=O)CC3)n2Cc2ccccc2Cl)n(C)c1=O	i	?	i	i	i	i
CCN(CC)S(=O)(=O)c1ccc2c(c1)N(CC(=O)Nc1ccc(NC(C)=O)cc1)C(=O)CO2	i	?	i	i	i	i
CCOc1cccc(C(=O)Nc2cccc(C(C)=O)c2)c1	i	3.3µM	i	i	i	i
COc1ccccc1C(CNC(=O)c1cccc(S(=O)(=O)Nc2ccc(F)cc2)c1)N1CCCC1 (configuration not stated)	nt	nt	?	nt	nt	i[11.6 µM]
Cc1cc(OCC(=O)Nc2ccc(S(=O)(=O)N3CCN(C)CC3)cc2)ccc1Cl	i	12µM	?	4.1µM	i	i
COC(=O)COc1cccc(NC(=O)c2cccc(C)c2)c1	i	10µM	i	i	i	i
O=C(Nc1ccc(Cc2ccncc2)cc1)c1ccc(S(=O)(=O)N2CCOCC2)cc1	i	i	?	?	i	i
COc1cccc(N(C(=O)c2cnccn2)C(C(=O)NC2CCCCC2)c2ccc(Cl)cc2)c1 (configuration not stated)	i	?	i	?	i	i
CC(=O)Nc1ccc2c(c1)C(=O)c1cccc(C(=O)O)c1-2	nt	nt	i	nt	nt	i
Cc1ccc(-n2ncc(C#N)c2/N=C/N2CCCCCC2)cc1	i	i	10µM	?	i	i
NS(=O)(=O)c1ccc(N=Nc2c(=O)[nH]n3c(=O)c4c([nH]c23)CCCC4)cc1	i	2.3µM	?	?	i	i
Cc1ccc(/C=C2/Sc3ccc(C(=O)NCCN4CCOCC4)cc3NC2=O)cc1	i	?	i	?	i	i
CCc1cc(=O)oc2c3c(cc(OCC(=O)NC4CC4)c12)OC(C)(C)CC3	i	4.1µM	0.79µM	?	i	i
COc1ccc(-c2sc3cc(OC)c(OC)cc3c2-c2ccc(O)cc2)cc1	nt	nt	28µM	nt	i	?
COc1ccc(/C=N/Nc2cc(N(C)C)nc(N(C)C)n2)cc1	i	11.7µM	?	?	i	?
C#CCOCCOCCOCCNc1nc(N2CCN(C(=O)CCCCCCCCCCNC(=O)[C@H](CCCCN)n3cc(CCCC(=O)O)nn3)CC2)nc(N2CCN(C(=O)CCCCCCCCCCNC(=O)[C@H](CCCCN)n3cc(CCCC(=O)O)nn3)CC2)n1	nt	?	?	?	i	i
CCN1CCN(C(=S)Nc2cc(S(=O)(=O)N(CC)CC)ccc2C)CC1	i	i	i	i	i	i
